# Results published in PubChem BioAssay (NCATS).
# Active and inactive are the calls of the source. Calls follow the shape of the dose curve; as a rule, active = well fitted curve in the direction sought with a large enough effect; inconclusive = small, poorly fitted or top-dose-only effect, or another doubt; inactive = no such curve, though single readings can be large or run the other way.
# Molecular target: Galactokinase (Homo sapiens) (UniProt P51570)
# Experiment: qHTS Validation Assay for Inhibitors of Human Galactokinase (GALK) (AID 493189)
# Conditions: purified human GALK enzyme activity, qHTS 7-point titration; series mostly up to 57.5 µM
# From the text: NIH Molecular Libraries Probe Production Centers Network [MLPCN]
# NIH Chemical Genomics Center [NCGC]
# Assay Submitter (PI): Kent Lai (University of Utah School of Medicine, 50 N Mario Capecchi Drive, Salt Lake City, UT 84132)
# Inherited deficiency of galactose-1-phosphate uridyltransferase (GALT) can result in a potentially lethal disorder called Classic Galactosemia (OMIM 230400). Several lines of evidence indicate that an elevated level of galactose-1-phosphate (gal-1-p), the product of galactokinase (GALK), is a major, if not sole, pathogenic mechanism in patients with classic galactosemia. Therefore, finding inhibitors of GALK is a potential novel therapy for this inherent metabolic disease and is the long term goal of this project.
# GALK (provided by the assay submitter) was assayed using ATP and D-(+)-Galactose (Sigma-Aldrich cat# G0750) as substrates. Promega Kinase-Glo Plus (cat# V3774) technology was used to detect the residual ATP following kinetic reaction. Briefly, the Kinase-Glo Plus contains Ultra-Glo [2] luciferase and D-luciferin which generates a bioluminescence signal from the remaining ATP.
# NCGC Assay Protocol Summary:
# Three uL/well of ATP-buffer solution (35 uM ATP, 20mM HEPES pH8.0, 5 mM MgCl2, 60 mM NaCl, 1 mM DTT, 0.01% BSA final concentration) was dispensed into 1536-well, assay plates (Greiner, solid white medium-binding plates) with Aurora Discovery BioRAPTR Flying Reagent Dispenser (FRD; Beckton-Dickenson). Compound solution (23 nL) was transferred to the assay plate using the Kalypsys 1536-pin tool. One uL/well GALK-galactose solution (5 nM GALK, 100 uM galactose, 20 mM HEPES pH8.0, 5 mM MgCl2, 60 mM NaCl, 1 mM DTT, 0.01% BSA final concentration) was then added using the FRD yielding a total kinase reaction volume of 4 uL/ well. After 1 hour of room temperature incubation, 4 uL Kinase-Glo Plus reagent was added for a final assay volume of 8 uL/ well. Luminescence was detected with the ViewLux plate reader (Perkin Elmer, Waltham, MA) after 10 min incubation using a 1 sec exposure time and 2x binning.
# Chain of Galactokinase (Homo sapiens) (P51570 whole entry, looked up): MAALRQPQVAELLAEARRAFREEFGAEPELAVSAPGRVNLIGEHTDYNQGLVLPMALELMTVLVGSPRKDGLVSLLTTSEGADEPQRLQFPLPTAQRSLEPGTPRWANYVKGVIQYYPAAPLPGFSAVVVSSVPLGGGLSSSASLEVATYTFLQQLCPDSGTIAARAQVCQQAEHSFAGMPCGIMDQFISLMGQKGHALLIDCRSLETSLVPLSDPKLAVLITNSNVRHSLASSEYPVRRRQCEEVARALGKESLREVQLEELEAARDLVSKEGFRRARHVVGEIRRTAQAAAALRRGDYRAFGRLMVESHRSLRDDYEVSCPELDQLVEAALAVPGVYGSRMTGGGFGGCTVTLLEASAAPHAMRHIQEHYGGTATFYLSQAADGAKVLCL
row,Structure (SMILES),outcome
1,COCC(=O)O[C@]1(CCN(C)CCCc2nc3ccccc3[nH]2)CCc2cc(F)ccc2[C@@H]1C(C)C,inactive
2,C[N+](C)(C)CCOC(N)=O,inactive
3,CCOC(=O)c1cnc2c(cnn2CC)c1NN=C(C)C,inactive
4,CCCCCN(CCCCC)C(=O)C(CCC(=O)O)NC(=O)c1ccc(Cl)c(Cl)c1 (stereo not given),inactive
5,CN(C)CC/C=C1\c2ccccc2COc2ccccc21,inactive
6,C#CCN(C)CCCOc1ccc(Cl)cc1Cl,inactive
7,C[C@]12CCC(=O)C=C1CC[C@@H]1[C@@H]2CC[C@@]2(C)[C@H]1CC[C@]2(O)C(=O)CO,inactive
8,CCCCNc1c(C(=O)OCC)c(C)nc2c1cnn2CC,inactive
9,CCc1c(C)[nH]c2c1C(=O)C(CN1CCOCC1)CC2 (stereo not given),inactive
10,Nc1c2c(nc3ccccc13)CCCC2O (stereo not given),inactive
11,CCCC(C(=O)OCCN(CC)CC)(c1ccccc1)c1ccccc1,inactive
12,NC(N)=N/N=C/c1c(Cl)cccc1Cl,inactive
13,COCCCC/C(=N\OCCN)c1ccc(C(F)(F)F)cc1,inactive
14,NC/C=C/C(=O)O,inactive
15,O=c1[nH]c(=O)n([C@H]2C[C@H](O)[C@@H](CO)O2)cc1Br,inactive
16,O=C(CCNNC(=O)c1ccncc1)NCc1ccccc1,inactive
17,N[C@@H](COP(=O)(O)O)C(=O)O,inactive
18,c1cnc(N2CCN(Cc3ccc4c(c3)OCO4)CC2)nc1,inactive
19,CCN(CC)CCNC(=O)c1cc(S(C)(=O)=O)ccc1OC,inactive
20,Nc1ncn([C@@H]2O[C@H](CO)[C@@H](O)[C@H]2O)c(=O)n1,inactive

row,Structure (SMILES),outcome
1,COc1cc(Cc2cnc(N)nc2N)cc(OC)c1OC,inactive
2,Cc1ccc(=O)n(-c2ccccc2)c1,inactive
3,Cc1ccc(/C(=C\CN2CCCC2)c2ccccn2)cc1,inactive
4,CC(=O)Oc1cc(C(C)C)c(OCCN(C)C)cc1C,inactive
5,CCOC(=O)C1=C(C)NC(C)=C(C(=O)OC)C1c1cccc([N+](=O)[O-])c1 (stereo not given),inactive
6,COc1cc(C(=O)OCCCN2CCCN(CCCOC(=O)c3cc(OC)c(OC)c(OC)c3)CC2)cc(OC)c1OC,inactive
7,CC(C(=O)O)c1ccc(CC2CCCC2=O)cc1 (stereo not given),inactive
8,CSc1ccc(C(=O)c2[nH]c(=O)[nH]c2C)cc1,inactive
9,CCCOc1ccccc1-c1nc2n[nH]nc2c(=O)[nH]1,inactive
10,CCn1ccnc1CC1COc2ccccc2O1 (stereo not given),inactive
11,CCn1cc(C(=O)O)c(=O)c2cc3c(cc21)OCO3,inactive
12,CCc1cccc(N(C)C(N)=Nc2cccc3ccccc23)c1,inactive
13,CNCCCN1c2ccccc2CCc2ccccc21,inactive
14,NC(N)=NC(=O)Cc1c(Cl)cccc1Cl,inactive
15,COc1ccc([C@@H]2Sc3ccccc3N(CCN(C)C)C(=O)[C@@H]2OC(C)=O)cc1,inactive
16,Cc1nc2sccn2c(=O)c1CCN1CCC(=C(c2ccc(F)cc2)c2ccc(F)cc2)CC1,inactive
17,COc1ccc(CCN(C)CCCC(C#N)(c2cc(OC)c(OC)c(OC)c2)C(C)C)cc1OC (stereo not given),inactive
18,CN(C)CCCN1c2ccccc2Sc2ccc(C(F)(F)F)cc21,inactive
19,CC(=O)OC(C)C[N+](C)(C)C (stereo not given),inactive
20,COc1ccc(CN(CCN(C)C)c2ccccn2)cc1,inactive
